In PubChem BioAssay (NCATS):
“And” between values parts separate entries of the source, which are not always exact repeats. Identical values can stand only once. Records with an inconclusive call do not appear. Where a call stands in place of a potency, no number is given. Where a structure was tested more than once in an assay, its records may differ in their call. Values without a mark were called inactive. The source made the active and inactive calls. Calls come from the whole dose curve; as a rule, active = well fitted curve in the direction sought with a large enough effect; inconclusive = small, poorly fitted or top-dose-only effect, or another doubt; inactive = no such curve, though single readings can be large; an effect the other way counts as inactive or inconclusive.

Key:
[1] = Viability qHTS for spleen associated tyrosine kinase inhibitor (SYKi) drug resistant MV4-11 cells (AID 1963824); note: nearly all actives have a fitted effect of over 35% in size; note: potency is the fitted concentration of half-maximal effect
In short: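 SYK-inhibitor-resistant MV4-11 AML cells were seeded at 500 per well onto compound and cultured 72 hours (37 °C, 5% CO2). CellTiter-Glo was then added, and after 10 min at room temperature, luminescence gave viability.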

[2] = Quantitative highthroughput screen to assess conditional lethalithy of NOMO1 cells grown in RPMI1640 with untreated serum (RPMI+s) (AID 1963876); note: nearly all actives have a fitted effect of over 35% in size; note: potency is the fitted concentration of half-maximal effect
In short: (§1)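 Each medium arm—HPLM with 10% dialyzed FBS, or RPMI1640 with 5 mM glucose and 10% untreated or dialyzed FBS—was screened against an 11-point, 3-fold compound titration for 48 h at 37 °C, with CellTiter-Glo luminescence as endpoint.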

[3] = Quantitative highthroughput screen to assess conditional lethalithy of SEM cells grown in Human Plasma-Like Medium with dialyzed fetal bovine serum (HPLM+ds) (AID 1963882); note: nearly all actives have a fitted effect of over 35% in size; note: potency is the fitted concentration of half-maximal effect; for Viability: series mostly up to about 46 µM
In short: as §1

[4] = Quantitative highthroughput screen to assess conditional lethalithy of SEM cells grown in RPMI1640 with unreated serum (RPMI+s) (AID 1963883); note: nearly all actives have a fitted effect of over 35% in size; note: potency is the fitted concentration of half-maximal effect
In short: as §1

[5] = Quantitative highthroughput screen to assess conditional lethalithy of SEM cells grown in RPMI1640 with dialyzed fetal bovine serum (RPMI+ds) (AID 1963884)
In short: as §1

[6] = Quantitative highthroughput screen to assess conditional lethalithy of NOMO1 cells grown in RPMI1640 with dialyzed fetal bovine serum (RPMI+ds) (AID 1963877); note: nearly all actives have a fitted effect of over 30% in size; note: potency is the fitted concentration of half-maximal effect; for Viability: series mostly up to about 46 µM
In short: as §1

[7] = Quantitative highthroughput screen to assess conditional lethalithy of NOMO1 cells grown in Human Plasma-Like Medium with dialyzed fetal bovine serum (HPLM+ds) (AID 1963878); note: nearly all actives have a fitted effect of over 35% in size; note: potency is the fitted concentration of half-maximal effect
In short: as §1

[8] = Quantitative highthroughput screen to assess conditional lethalithy of P12 Ichikawa cells grown in Human Plasma-Like Medium with dialyzed fetal bovine serum (HPLM+ds) (AID 1963879); conditions: Potency: viability; note: nearly all actives have a fitted effect of over 35% in size; note: potency is the fitted concentration of half-maximal effect; for Viability: series mostly up to about 46 µM
In short: as §1

[9] = Quantitative highthroughput screen to assess conditional lethalithy of P12 Ichikawa cells grown in RPMI1640 with untreated serum (RPMI+s) (AID 1963881); conditions: Potency: viability; note: nearly all actives have a fitted effect of over 35% in size; note: potency is the fitted concentration of half-maximal effect; for Viability: series mostly up to about 46 µM
In short: as §1

[10] = Cellular viability qHTS for adrenocortical cancer (ACC) cell line SW-13 (AID 1963989); conditions: SW-13 ACC cells viability, CellTiter-Glo, 48 h; activity (max response): active compounds read low; note: nearly all actives have a fitted effect of over 65% in size; note: potency is the fitted concentration of half-maximal effect;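 for activity (max response): cells grown in serum-free medium with ITS supplement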
In short: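 SW-13 cells in ITS-supplemented serum-free DMEM were plated overnight, then exposed for 48 h at 37C to compound titrations (up to 46 uM final). Viability was read by CellTiter-Glo luminescence; four-parameter logistic fits gave IC50 and efficacy.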

[11] = Quantitative highthroughput screen to assess conditional lethalithy of P12 Ichikawa cells grown in RPMI1640 with dialyzed fetal bovine serum (RPMI+ds) (AID 1963880); conditions: Potency: P12-Ichikawa viability; note: nearly all actives have a fitted effect of over 35% in size; note: potency is the fitted concentration of half-maximal effect
In short: as §1

[12] = Cellular viability qHTS for adrenocortical cancer (ACC) cell line NCI-H295R (AID 1963990); note: nearly all actives have a fitted effect of over 60% in size; note: potency is the fitted concentration of half-maximal effect
In short: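 Luminescent ATP read-out (CellTiter-Glo, 20 min RT) after 48 h drug exposure of NCI-H295R cells; a titration up to 46 uM final. Data normalized to doxorubicin (100% inhibition) and DMSO (0%); 4-parameter fit gives IC50, max response.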

Structure (SMILES) | Potency [1] | Potency [2] | Potency [3] | Potency [4] | Potency [5] | Potency [6] | Potency [7] | Potency [8] | Potency [9] | activity (max response) [10] | Potency [11] | Potency [10] | Potency [12]
O=C(C1CC1)N1CC[C@@H](Cn2c(-c3ccc(-c4ccc5occc5c4)cc3)nc3cnccc32)C1 | 14.8 µM (active) | inactive | inactive | inactive | inactive |  |  |  |  |  |  |  | 
O=C(O)c1ccc(Nc2ncc3c(n2)-c2ccc(Cl)cc2C(c2c(F)cccc2F)=NC3)cc1 | 0.206 µM (active) |  |  |  |  | 0.662 µM (active) | 0.59 µM (active) | 1.18 µM (active) | 0.935 µM (active) | -30% |  |  | 
COc1cc2c(NC3CCN(C(C)C)CC3)nc(C3CCCCC3)nc2cc1OCCCN1CCCC1 | 3.32 µM (active) |  | 16.6 µM (active) | 26.4 µM (active) |  | 20.9 µM (active) | 23.5 µM (active) |  |  |  | 20.9 µM (active) | 17.8 µM (active) | 12.6 µM (active)
Cc1ccc(-n2[nH]c(C)c(N=Nc3cccc(-c4cccc(C(=O)O)c4)c3O)c2=O)cc1C | 13.3 µM (active) | inactive |  |  |  |  |  |  |  | 7.78% |  |  | 
CN(C)c1ccc(Nc2nc(N)n(C(=O)c3c(F)cccc3F)n2)cc1 | 4.17 µM (active) |  |  |  |  | 11.8 µM (active) |  |  |  |  |  |  | 
CC[C@H](C)n1cc(C)c2c(C(=O)NCc3c(C)cc(C)[nH]c3=O)cc(-c3ccc(N4CCNCC4)nc3)cc21 | 10.5 µM (active) | inactive | inactive | inactive | inactive |  |  | inactive | inactive |  | inactive |  | 28.2 µM (active)
CN(C)c1ccccc1CN1CCCN(Cc2ccccc2N(C)C)C1c1ccncc1 | 7.42 µM (active) | inactive | inactive |  |  |  |  |  | inactive |  | inactive | 28.2 µM (active) | 28.2 µM (active)
O=C(NC1CC1)c1cccc(-c2ccc3c(NC(=O)C4CC4)n[nH]c3c2)c1 | 4.68 µM (active) | 23.5 µM (active) | 16.6 µM (active) | 14.8 µM (active) |  |  |  | 10.5 µM (active) | 11.8 µM (active) |  | 11.8 µM (active) | 3.55 µM (active) | 15.8 µM (active)
O=S(=O)(c1cccc2cnccc12)N1CCCNCC1 | inactive | inactive | inactive |  | inactive |  |  |  | inactive |  |  |  | inactive
Nc1nc2[nH]cc(CCc3ccc(C(=O)N[C@@H](CCC(=O)O)C(=O)O)cc3)c2c(=O)[nH]1 | 0.263 µM (active) | inactive |  |  |  |  |  |  |  |  |  |  | 3.16 µM (active)
CCCc1cc(=O)[nH]c(=S)[nH]1 | inactive | 9.35 µM (active) |  |  |  |  |  | 10.5 µM (active) | 14.8 µM (active) | 3.86% and 14.9% | 16.6 µM (active) |  | inactive
OCCN(CCO)c1nc(N2CCCCC2)c2nc(N(CCO)CCO)nc(N3CCCCC3)c2n1 | 18.8 µM (active) and 14.8 µM (active) | inactive | inactive |  |  |  |  |  |  | -9.57% |  | 5.17 µM (active) | 
CCOC(=O)c1c(CSc2ccccc2)n(C)c2cc(Br)c(O)c(CN(C)C)c12 | 10.5 µM (active) |  | inactive |  | inactive | 16.6 µM (active) | inactive | inactive |  |  |  |  | 
CCOC(=O)C(C)Oc1cccc2c(=O)n(CC(=O)Nc3ccc4c(c3)OCCO4)ccc12 (stereo not given) | 0.934 µM (active) |  | inactive | inactive | inactive | inactive | inactive | inactive | inactive | 14.3% | inactive |  | inactive
O=C(CCc1ccc(O)cc1)c1c(O)cc(O)cc1O | inactive |  | inactive | inactive |  | inactive |  | inactive | inactive | -4.39% | inactive |  | inactive
CCOc1cc(CC(=O)N[C@@H](CC(C)C)c2ccccc2N2CCCCC2)ccc1C(=O)O | inactive | 0.332 µM (active) | inactive | inactive | inactive |  |  | 2.35 µM (active) |  |  | 3.32 µM (active) |  | 25.1 µM (active)
Cc1ccccc1C(C(=O)NC1CCCCC1)N(C(=O)Cn1ccnc1C)c1cccc(F)c1 (stereo not given) | 9.34 µM (active) |  | inactive | inactive | inactive | inactive | inactive | inactive | inactive | -14.8% | inactive |  | inactive
CNC(=O)CN1CCC(Oc2cc3c(Nc4cccc(Cl)c4F)ncnc3cc2OC)CC1 | 11.6 µM (active) | 0.372 µM (active) | inactive |  |  |  |  |  | 2.09 µM (active) |  | 3.32 µM (active) | 0.562 µM (active) | inactive
Clc1cccc(-c2nnnn2Cc2cccnc2)c1Cl | inactive |  |  |  |  |  |  | 7.43 µM (active) | 1.32 µM (active) |  |  |  | 
